# High-throughput results: PubChem, National Center for Advancing Translational Sciences (NCATS)
# This is a sample that favours compounds with a hit; in the whole collection about 2.4% have one here.
# D2 PAM-1 – Beta-Arrestin HTS for Positive Allosteric Modulators of the Human D2 Dopamine Receptor: Potentiators; D(2) dopamine receptor (Homo sapiens), P14416; DiscoveRx D2 beta-arrestin cells, luminescence, 90 min; 100% = 57 uM dopamine signal; potentiation, % (no concentration beside the values); 360,000 tested, 0.23% active; AID 624464, 2012; in the data active = potentiation above about 50%; inconclusive = mostly about 30% to 49%
# Target sequence (P14416 whole entry, looked up): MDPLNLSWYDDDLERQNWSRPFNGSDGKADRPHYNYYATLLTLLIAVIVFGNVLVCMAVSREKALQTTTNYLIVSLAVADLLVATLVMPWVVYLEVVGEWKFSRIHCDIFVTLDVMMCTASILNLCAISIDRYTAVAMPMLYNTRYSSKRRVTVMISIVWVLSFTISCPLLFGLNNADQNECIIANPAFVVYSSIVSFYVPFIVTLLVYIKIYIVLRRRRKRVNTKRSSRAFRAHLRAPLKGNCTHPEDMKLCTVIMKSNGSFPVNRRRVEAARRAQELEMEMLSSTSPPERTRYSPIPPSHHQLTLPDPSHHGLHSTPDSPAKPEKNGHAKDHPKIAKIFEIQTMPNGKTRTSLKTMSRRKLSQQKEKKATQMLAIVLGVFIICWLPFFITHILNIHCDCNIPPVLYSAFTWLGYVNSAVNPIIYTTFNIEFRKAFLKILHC
#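 PathHunter D2 cells, attached overnight at 37 deg C, received compound in DMSO plus dopamine at EC20 (50 nM final) for 90 min at 37 deg C. Beta-arrestin recruitment was read as luminescence after 1 h with detection reagent at ambient temperature.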
# D2 antag – HTS Assay for Allosteric Antagonists of the Human D2 Dopamine Receptor: Primary Screen for Antagonists; D(2) dopamine receptor (Homo sapiens), P14416; HEK293 TREx D2 cells, calcium flux, dopamine EC80; inhibition, % at 10 µM; 340,000 tested, 2% active; AID 485344, 2010; in the data active = inhibition above about 30%; inactive = below that, where a call was filed; also: 0% is about no effect
#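 Cells plated overnight at 30 C with tetracycline; no-wash calcium dye, 30–90 min RT; 10 s baseline; compound pinned; 180 s read; EC80 dopamine added; another 180 s read.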
# D2 ag-1 – HTS Assay for Allosteric Agonists of the Human D2 Dopamine Receptor: Primary Screen for Agonists; D(2) dopamine receptor (Homo sapiens), P14416; HEK293 T-REx D2 cells, calcium flux agonist mode; activation, % at 2 µM; 340,000 tested, 0.53% active;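 active = activation over 3 SD above normal in the single-dose calcium agonist read, cut at about 30% in these data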; also: 0% is about no effect
#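 Agonism scored from kinetic calcium signal (1 read/sec, 180 s) following compound pin transfer, after a 10 s baseline. Cells: HEK293 Trex line expressing inducible D2 receptor coupled to calcium, dye-loaded after overnight culture at 30 C.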
# D2 PAM-2 – HTS Assay for Positive Allosteric Modulators of the Human D2 Dopamine Receptor: Primary Screen for Potentiators | HEK293 T-REx D2, calcium flux, EC20 dopamine potentiation | potentiation, % at 10 µM | D(2) dopamine receptor (Homo sapiens), P14416 | 340,000 tested, 0.34% active;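 active = potentiation over 3 SD above the plate norm, cut at about 30% in these data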; also: 0% is about no effect
#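 Potentiation of an EC20 dopamine calcium response is measured in a force-coupled, tetracycline-inducible Hek293 Trex D2 line. Compound-only kinetic reads over 180 s flag agonists before dopamine addition.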
# D2 ag-2 – Beta-Arrestin HTS for Positive Allosteric Modulators of the Human D2 Dopamine Receptor: Agonists | AID 624465, 2012 | activation, % (concentration not given with the values) | D(2) dopamine receptor (Homo sapiens), P14416 | DiscoveRx PathHunter D2 beta-arrestin, luminescence, 90 min; 100% = 57 uM dopamine signal | 360,000 tested, 0.084% active; in the data active = activation above about 40%; inconclusive = between about 15% and that limit
#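 DiscoveRx PathHunter D2 beta-arrestin cells (2,100/well) attached overnight, then compound-stimulated 90 min at 37 C in HBSS/10 mM HEPES/0.1% Tween-20 buffer; beta-galactosidase complementation read by luminescence after 1 h at ambient temperature. Dopamine 57 uM final (EC100) as control.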
# * marks the source's active call; other numbers are inactive results; ? = inconclusive; . = not tested or not shown.
SMILES,D2 PAM-1,D2 antag,D2 ag-1,D2 PAM-2,D2 ag-2
COCCN(C(=O)Cc1coc2cc(C)c(C)cc12)c1c(N)n(Cc2ccccc2)c(=O)[nH]c1=O,-6,4,0,1,0
COC(=O)c1ccc(NC(=O)CSCc2ccccc2C)cc1,-1,35*,-1,-10,1
COc1cc2ccnc(Cc3cccc(OC)c3OC)c2cc1OC,55*,-4,1,0,15
CC(CCN1CCN(c2ccc(F)cc2)CC1)c1ccccc1 (stereo not drawn),-33,88*,2,-21,-5
CN(C)S(=O)(=O)c1cc(NC(=O)CNCc2ccc(F)cc2)ccc1Cl,-26,44*,0,-26,1
CCOc1ccccc1NC(=O)Nc1cc(S(=O)(=O)N(C)C)ccc1C,-22,.,.,.,-4
CCn1cc(/C=N/NC(=O)c2cc3c(ccc4ccccc43)o2)c2ccccc21,?,-5,0,35*,0
Cc1ccc(Cn2c(C)c(CNCC(C)c3ccccc3)c(C(=O)O)c2C)cc1 (stereo not drawn),.,.,0,7,.
Cc1cc(C)cc(NC(=O)N2CCC(N3CCCCC3)CC2)c1,.,.,-1,-8,.
O=C(Nc1ccccc1N1CCN(C(=O)c2ccccc2)CC1)c1cc2ccccc2o1,-6,63*,-1,-20,3
C#CCOCCOCCOCCNc1nc(N2CCN(C(=O)[C@H]([C@@H](C)CC)n3cc(CCCN=C(N)N)nn3)CC2)nc(N2CCN(C(=O)[C@H](CCCCN)n3cc(CCCC)nn3)CC2)n1,-10,5,0,2,-3
CC(=O)c1ccc(OCC(=O)NC2CCCCCC2)cc1,4,-3,0,31*,-1
CCOc1ccc(CC(=O)OCN2C(=O)c3ccccc3C2=O)cc1,-12,2,-1,30*,0
Cn1c(N)c(C(=O)CSc2nnnn2-c2ccccc2)c(=O)n(C)c1=O,1,39*,7,-13,2
O=C1CC(C(=O)Nc2ccccc2)N=C(N2CCCCC2)N1 (stereo not drawn),-16,-29,-1,0,-4
O=C(O)c1ccccc1S(=O)(=O)Cc1ccccc1,-5,36*,1,-11,-2
CCCCOc1ccccc1C(=O)Nc1nonc1-c1ccccc1,.,.,1,-18,.
Cc1ccccc1C(=O)Nc1ccnn1C1CCN(Cc2ccncc2)CC1,3,31*,1,-18,-5
Nc1ccccc1SCc1ccccc1,-11,31*,0,-5,-7
Cc1nn(-c2ccc(F)cc2)c(-n2cccc2)c1C(=O)NCCCN1CCN(c2cccc(Cl)c2)CC1,.,.,10,-15,.
COc1ccc(/C=C2\SC(N3CCc4ccccc4C3)=NC2=O)cc1OC,-25,53*,0,-20,-1
COc1cc(/C=N/NC(=O)c2c(-c3ccccc3)noc2C)cc(OC)c1OC,8,56*,-2,-21,7
COc1ccccc1CNC(=O)c1cc2c(=O)n(Cc3cccs3)ccc2nc1C,.,.,1,-16,.
O=[N+]([O-])c1ccccc1OCCCN1CCc2ccccc2C1,-26,75*,0,-9,5
FC(F)(F)c1nnc2ccc(NCc3ccccc3)nn12,2,80*,0,2,4
SMILES,D2 PAM-1,D2 antag,D2 ag-1,D2 PAM-2,D2 ag-2
Cc1ccc(/C=C/c2onc(C)c2S(=O)(=O)N2CCC(C(=O)NCc3ccc(OC(C)C)cc3)CC2)cc1,.,.,0,1,.
CN(C)C(=O)c1ccc2c(c1[N+](=O)[O-])C(=O)c1ccccc1C2=O,68*,.,.,.,?
Cc1c(CC(=O)NCCc2ccccc2F)c(=O)oc2c(C)c3occ(C(C)(C)C)c3cc12,.,.,0,-1,.
COc1cccc(OC)c1OC(=O)C1CC(=O)N(c2ccc3c(c2)OCCO3)C1 (stereo not drawn),2,.,.,.,-1
CC(=O)OCCNc1nc(-c2ccccc2)nc2ccccc12,0,38*,1,-1,-6
COc1ccc(-c2c(C)c3ccc(O)c(CN4CCCC4)c3oc2=O)cc1,.,.,0,-1,.
CN(CC1CCN(CCc2cccc(C(F)(F)F)c2)CC1)C(=O)c1ccc(F)cc1F,-3,65*,0,-25,-2
O=C(Nc1ccc(Cl)c(C(F)(F)F)c1)c1nc2ccccc2nc1N1CCCCC1,.,.,0,-10,.
Cc1ccc(OCC(O)CN2CCN(CCO)CC2)c(C)c1 (stereo not drawn),-3,-8,2,-1,-1
FC(F)(F)c1nnc2ccc(NCc3cccnc3)nn12,-1,-10,-2,2,0
CCOC(=O)c1cnn(-c2cccc(Cl)c2)c1C1CCN(C(=O)OC(C)(C)C)CC1,.,.,1,11,.
Cc1sc2nc(C3CC3)nc(SCC(=O)NCc3ccco3)c2c1C,-15,8,0,11,6
CC(=O)N1CCN(c2ccc(S(=O)(=O)N3CCCCC3)cn2)CC1,8,38*,1,3,0
COc1ccc(Cl)cc1NC(=S)NCCc1ccc(F)cc1,-53,40*,0,-20,-1
COc1ccc(Cn2nnnc2C(C(C)C)N2CCN(c3ccccc3OC)CC2)cc1 (stereo not drawn),-4,53*,0,-9,-1
O=C1CN(C(=O)c2ccc(S(=O)(=O)N3CCCC3)cc2)C(c2ccc(F)cc2)c2cc(Br)ccc2N1 (stereo not drawn),.,.,0,15,.
CC(=O)Nc1ccc(C(=O)N2CCCCC2c2cc(C(=O)NC(C)C)no2)cc1 (stereo not drawn),-5,.,.,.,-3
COc1cc(/C=C/C(=O)Nc2ccc3nc4n(c(=O)c3c2)CCCC4)cc(OC)c1OC,-1,9,-1,14,7
CC1CCN(CCCCOc2ccccc2-c2ccccc2)CC1,-12,84*,1,-21,3
Cc1ccc(S(=O)(=O)N(CC(=O)Nc2cccnc2)c2cccc([N+](=O)[O-])c2)cc1,-21,50*,-1,-23,-1
COC(=O)C[C@@H]1C[C@@H]2c3cc(NS(=O)(=O)c4ccc(F)cc4)ccc3O[C@@H]2[C@H](CO)O1,9,.,.,.,-8
COc1ccc2ccccc2c1/C=N/NC(=O)c1ccc([N+](=O)[O-])cc1,-16,71*,-2,-28,-1
Cc1onc(-c2ccccc2)c1C(=O)OCCOc1ccccc1F,-4,38*,2,3,0
CCN(CC(=O)Nc1c(F)cccc1F)C(=O)Cc1sc(C)nc1-c1ccc(F)cc1,11,-3,-1,17,-3
COc1ccc(-n2cc(-c3ccccc3)c3c(N4CCOCC4)ncnc32)cc1,62*,-6,0,5,?
Cn1cccc1/C=N/N1CCN(c2ccccn2)CC1,-3,25,31*,-8,4
COc1cc(OC)cc(C(=O)NC(C(=O)NCc2ccccn2)C(C)C)c1 (stereo not drawn),-8,-4,1,7,-3
